Assay results published in the supplement of paper PMC7726561.
In all, about 1,100 sequences were measured (“thermal melting temperature (Tm) of peptide-HLA complex”: median about 58, lowest 2% from about 42 on). This excerpt belongs to a sample that is enriched for the lowest values.

Molecular target: HLA-A*02:01
Assay: thermal melting temperature (Tm) of peptide-HLA complex; higher = more thermostable pHLA complex
Conditions: C1R-A*02:01
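Further: lysates heated 10 min at 37–73 °C, complexes pulled down with pan-HLA I antibody, peptide signal by DIA-MS relative to 37 °C, Tm where half the complex is unfolded.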

Sequence | thermal melting temperature [°C]
NLYEEWTQV | 59.9
GLDPNKPPEL | 61
NLFNRYPAL | 58.4
TLLTFFHEL | 57.4
HLIDDLLAA | 41.1
RIADGLPVAV | 41
NVIERLQEA | 57.2
KVLGIVVGV | 61
KLFNEFIQL | 57.8
IQDDMQTLYV | 43.4
FLIPIYHQV | 62.7
RLGEAEGLMKV | 56.4
FLLLPGPSAA | 47
SLYSQVHQI | 60.2
LLDPNVKSIFV | 62.2
FLDPNNIPKA | 61.3
RIIDTVAQV | 60.6
ALLDQLHTL | 62.5
LLYDGKLSSA | 59.4

Sequence | thermal melting temperature [°C]
TLLTDPPTA | 59.5
GVIDGHIYAV | 61.7
IIADMDKWTV | 54.6
TLIGLSIKV | 56.7
VMLDVPIRL | 55.9
RLAEALPKQSV | 41.8
TLSQAIVKV | 54.1
ALLDGRLQV | 60.7
GLVDKLQAL | 55.6
TIPEAFRGV | 46.3
GLPRFGIEMV | 60.1
SMSADVPLV | 61.3
FQVDEIYTV | 56
TLLDPNEKYLL | 61.3
SLFPGKLEV | 60.4
TLSDLRVYL | 64.7
YLWPRGSPAL | 41.3
ILLDNDHYA | 50.4
YLPEDFIRV | 61.4

Sequence | thermal melting temperature [°C]
SLIRNLEQL | 51.2
QMISRIEYV | 59.7
VTTDIQVKV | 47.3
YLDIKGLLDV | 56
VLGRVNLV | 45.9
AMSNLVPPVEL | 53.7
FLSDGTIISV | 57.5
IAPPVPLKA | 53
SLLNPPETLNL | 54.9
FLDITNPKA | 58.3
NQIEDNDDFQL | 42
VMFGGKQVVV | 57.5
RLQEEINEV | 55.3
RVISELQEA | 40.7
FILDFYEKV | 41.8
ILEEKGLSQV | 59.1
SMGQLPHTV | 41.4
TLLGNIHAV | 59.5
